The target of assay [1] is Glucocorticoid receptor (Homo sapiens) (UniProt P04150). The assay can be described thus: ATG_GR_TRANS: Attagene TRANS-FACTORIAL HepG2 Assay for human Glucocorticoid Receptor (GR) (AID 2282978; active = hit-call score of the fitted dose curve at least 0.9, where 1 is the maximum;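 note: activators score as hits since higher reporter transcript over DMSO is fitted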). The following applies: HepG2 Attagene TRANS GR reporter, mRNA transcription. In a few lines:
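Fluorescent capillary-electrophoresis quantitation of reporter mRNA is the readout, taken 24 h after dosing human HepG2 cells carrying transiently transfected GAL4-UAS reporter units activated by chimeric NR-GAL4 fusions; activity scored as induction over DMSO.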

In assay [2] the target is Hepatocyte nuclear factor 4-alpha (Homo sapiens) (UniProt P41235). The assay can be described thus: ATG_HNF4a_TRANS: Attagene TRANS-FACTORIAL HepG2 Assay for human Hepatocyte Nuclear Factor 4 alpha (HNF4a) (AID 2282982; active = hit-call score of the fitted dose curve at least 0.9, where 1 is the maximum). As to conditions: HepG2 HNF4a transactivation reporter, mRNA readout. In outline: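 HepG2 cells transiently transfected with multiplexed GAL4-UAS reporter units responsive to chimeric NR-GAL4 proteins; compound exposure 24 h. Reporter mRNA quantified by RT-PCR, 6-FAM labelling, HpaI digestion and capillary electrophoresis; gain of signal versus DMSO baseline.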

Assay [3] is described as follows: ATG_M_06_TRANS: Attagene TRANS-FACTORIAL HepG2 Assay for M06 Transcription Factor (Internal Marker) (AID 2282983; active = hit-call score of the fitted dose curve at least 0.9, where 1 is the maximum). As to conditions: HepG2 Attagene TRANS M06 internal marker reporter. In outline:
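Measured by capillary electrophoresis of fluorescently labelled RT-PCR products, this endpoint reflects reporter mRNA in HepG2 cells harbouring exogenous NR-GAL4 reporter constructs after 24 h exposure, with DMSO as baseline.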

Assay [4] can be described thus: ATG_M_32_TRANS: Attagene TRANS-FACTORIAL HepG2 Assay for M32 Transcription Factor (Internal Marker) (AID 2282984; active = hit-call score of the fitted dose curve at least 0.9, where 1 is the maximum). The following applies: HepG2 Attagene TRANS M32 internal marker reporter. In a few lines:
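HepG2 cells transiently transfected with multiple GAL4-UAS reporter transcription units, dosed for 24 hours; reporter mRNA quantified by RT-PCR, 6-FAM primer extension, HpaI digestion and capillary electrophoresis. Gain-of-signal fitted versus DMSO baseline; internal background-control marker.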

The target in assay [5] is Nuclear receptor subfamily 4 group A member 2 (Homo sapiens) (UniProt P43354). The assay can be described thus: ATG_NURR1_TRANS: Attagene TRANS-FACTORIAL HepG2 Assay for human Nuclear Receptor Related Protein 1 (NURR1) (AID 2282985; active = hit-call score of the fitted dose curve at least 0.9, where 1 is the maximum). As to conditions: HepG2 Attagene TRANS reporter, mRNA readout. In a few lines:
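HepG2 cells transiently transfected with GAL4-UAS reporter units and chimeric NR-Gal4 constructs; chemical exposure 24 h. Reporter mRNA quantified by RT-PCR, fluorescent labelling and capillary electrophoresis; gain of signal fitted relative to DMSO baseline.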

Assay [6] has as its target Transcriptional activator Myb (Homo sapiens) (UniProt P10242). The assay can be described thus: ATG_Myb_CIS: Attagene CIS-FACTORIAL HepG2 Assay for human Myeloblastosis (Myb) Proto-Oncogene Transcription Factor (AID 2282986). The following applies: HepG2 Attagene CIS-FACTORIAL Myb reporter transcription; actives raise or lower the signal. In outline: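 Reporter transcript levels, quantified by fluorescent RT-PCR and capillary electrophoresis, serve as the read-out. Transfected HepG2 cells carrying cis-promoter reporter units are dosed for 24 hours, and curves are fitted bidirectionally against DMSO controls.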

Assay [7] has as its target Nuclear respiratory factor 1 (Homo sapiens) (UniProt Q16656). The assay can be described thus: ATG_NRF1_CIS: Attagene CIS-FACTORIAL HepG2 Assay for human Nuclear Respiratory Factor 1 (NRF1) Orphan Gene (AID 2282987). The following applies: HepG2 NRF1 cis-element reporter, Attagene multiplex; actives raise or lower the signal. In a few lines:
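Multiplexed cis-reporter assay, HepG2 cells, 24 h treatment. Total RNA → oligo(dT) RT → PCR with reporter-specific primers → 6-FAM primer extension → HpaI cut → CE. Bidirectional fit vs DMSO.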

A short description of assay [8]: ATG_NFI_CIS: Attagene CIS-FACTORIAL HepG2 Assay for human Nuclear Factor I (NFI) (AID 2282989). The following applies: HepG2 cis-regulatory reporter, NFI response element transcription; actives raise or lower the signal. In a few lines: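 Transfected HepG2 liver cells, exposed 24 h, supplied total RNA for oligo(dT) reverse transcription and reporter-specific PCR. Labelled, HpaI-cut fragments were sized by capillary electrophoresis; DMSO set the baseline for bidirectional fitting.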

In assay [9] the target is Myc proto-oncogene protein (Homo sapiens) (UniProt P01106). The assay can be described thus: ATG_Myc_CIS: Attagene CIS-FACTORIAL HepG2 Assay for human Myelocytomatosis (Myc) Proto-Oncogene Transcription Factor (AID 2282990). The following applies: HepG2, Attagene cis-reporter transcription factor activity; actives raise or lower the signal. In outline: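 Multiplexed cis-reporter transcription in HepG2 cells after 24 h chemical treatment. Reporter mRNA measured by RT-PCR and capillary electrophoresis fluorescence; activity fitted bidirectionally against DMSO control.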

Assay [10] can be described thus: ATG_NRF2_ARE_CIS: Attagene CIS-FACTORIAL HepG2 Assay for human Nuclear Factor Erythroid 2 Related Factor 2 (NFR2) response to Antioxidant Response Elements (ARE) (AID 2282992). As to conditions: HepG2 Attagene ARE/NRF2 reporter, transcription factor activity; actives raise or lower the signal. In a few lines:
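Cis-factorial assay: transfected HepG2 reporter library, 24 h dosing, mRNA readout via RT-PCR/CE; DMSO-referenced bidirectional analysis.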

Assay [11] in a line: ATG_Oct_MLP_CIS: Attagene CIS-FACTORIAL HepG2 Assay for human Octamer-Binding Transcription Factor (Oct) (AID 2282993). As to conditions: HepG2 Attagene cis-factorial Oct reporter, mRNA; actives raise or lower the signal. In outline:
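Using HepG2 cells bearing transfected cis-reporter constructs, mRNA induction was read after 24 h by fluorescent RT-PCR and capillary electrophoresis, with DMSO defining baseline for gain- or loss-of-signal fits.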

Assay [12] concerns the target Oxysterols receptor LXR-beta (Homo sapiens) (UniProt P55055). Kind of assay: ATG_LXRb_TRANS: Attagene TRANS-FACTORIAL HepG2 Assay for human Liver X Receptor beta (LXRb) (AID 2282981; active = hit-call score of the fitted dose curve at least 0.9, where 1 is the maximum). The following applies: HepG2 Attagene TRANS GAL4-LXRb reporter, mRNA. In outline:
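HepG2 cells transiently transfected with multiple reporter transcription units carrying chimeric NR-Gal4 proteins acting on GAL4-UAS reporters; compound exposure 24 h. Reporter mRNA quantified by RT-PCR, 6-FAM labelling, HpaI digestion and capillary electrophoresis; gain of signal versus DMSO.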

Assay [13] deals with Cellular tumor antigen p53 (Homo sapiens) (UniProt P04637). Kind of assay: ATG_p53_CIS: Attagene CIS-FACTORIAL HepG2 Assay for human p53 Transcription Factor (AID 2282994). The following applies: HepG2 p53 cis-element reporter, Attagene mRNA; actives raise or lower the signal. In a few lines: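 Using HepG2 hepatoma cells carrying cis-acting multiplexed reporters, mRNA induction is detected after a 24 h exposure. Gain- and loss-of-signal responses are fitted relative to DMSO-treated cells.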

Assay [14] addresses Oxysterols receptor LXR-alpha (Homo sapiens) (UniProt Q13133). Kind of assay: ATG_LXRa_TRANS: Attagene TRANS-FACTORIAL HepG2 Assay for human Liver X Receptor alpha (LXRa) (AID 2282980; active = hit-call score of the fitted dose curve at least 0.9, where 1 is the maximum). As to conditions: HepG2 Attagene TRANS reporter, LXRa transactivation. In a few lines: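 Transient HepG2 transfectants, 24 h dosing, RT-PCR/CE mRNA reporter quantitation; gain-of-signal vs DMSO.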

Assay [15] can be described thus: ATG_NF_kB_CIS: Attagene CIS-FACTORIAL HepG2 Assay for human Nuclear Factor Kappa B (NF-kB) (AID 2282991). As to conditions: HepG2 Attagene cis-factorial NF-kB reporter mRNA; actives raise or lower the signal. In outline:
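Transient MRTU transfection of human HepG2 liver cells → 24 h chemical exposure → total RNA, oligo(dT) RT → PCR, 6-FAM primer extension, HpaI digest 2 h 37 C → CE fragment analysis. Bidirectional fitting, DMSO negative control.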

Structures are written as SMILES. Results filed as inconclusive are left out. Active and inactive are the calls of the source. Rule for the calls, unless noted: active = hit-call score of the fitted dose curve at least 0.9, where 1 is the maximum; inactive = score below 0.9.

For orientation: AC50 means the concentration at which the activity in the assay is half-maximal.

Chain of Myc proto-oncogene protein (Homo sapiens) (P01106 whole entry, looked up): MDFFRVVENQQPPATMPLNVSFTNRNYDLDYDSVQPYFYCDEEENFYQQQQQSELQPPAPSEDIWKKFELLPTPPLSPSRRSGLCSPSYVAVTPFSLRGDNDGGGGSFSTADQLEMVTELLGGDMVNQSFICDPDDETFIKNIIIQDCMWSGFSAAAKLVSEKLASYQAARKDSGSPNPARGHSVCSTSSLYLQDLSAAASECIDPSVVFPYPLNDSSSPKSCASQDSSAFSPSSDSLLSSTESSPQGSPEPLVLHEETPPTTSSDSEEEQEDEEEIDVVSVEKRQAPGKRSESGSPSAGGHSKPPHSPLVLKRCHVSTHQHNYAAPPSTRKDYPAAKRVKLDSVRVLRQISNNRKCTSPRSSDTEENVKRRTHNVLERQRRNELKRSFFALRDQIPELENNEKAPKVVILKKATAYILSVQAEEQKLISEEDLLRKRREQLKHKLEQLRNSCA
Chain of Nuclear respiratory factor 1 (Homo sapiens) (Q16656 whole entry, looked up): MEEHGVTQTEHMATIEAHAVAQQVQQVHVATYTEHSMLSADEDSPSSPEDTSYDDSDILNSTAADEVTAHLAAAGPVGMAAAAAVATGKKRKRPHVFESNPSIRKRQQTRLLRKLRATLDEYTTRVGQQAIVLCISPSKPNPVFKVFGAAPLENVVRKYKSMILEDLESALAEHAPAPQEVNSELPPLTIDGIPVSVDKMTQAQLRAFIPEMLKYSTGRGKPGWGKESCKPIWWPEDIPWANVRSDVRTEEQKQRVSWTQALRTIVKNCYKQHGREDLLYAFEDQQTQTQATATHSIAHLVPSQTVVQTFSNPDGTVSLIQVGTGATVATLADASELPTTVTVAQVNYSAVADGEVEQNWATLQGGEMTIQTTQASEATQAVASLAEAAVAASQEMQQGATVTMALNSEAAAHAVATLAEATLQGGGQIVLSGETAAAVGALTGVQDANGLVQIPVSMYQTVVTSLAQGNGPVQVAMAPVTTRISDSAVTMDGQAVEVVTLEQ
Chain of Glucocorticoid receptor (Homo sapiens) (P04150 whole entry, looked up, the tested form may be a part): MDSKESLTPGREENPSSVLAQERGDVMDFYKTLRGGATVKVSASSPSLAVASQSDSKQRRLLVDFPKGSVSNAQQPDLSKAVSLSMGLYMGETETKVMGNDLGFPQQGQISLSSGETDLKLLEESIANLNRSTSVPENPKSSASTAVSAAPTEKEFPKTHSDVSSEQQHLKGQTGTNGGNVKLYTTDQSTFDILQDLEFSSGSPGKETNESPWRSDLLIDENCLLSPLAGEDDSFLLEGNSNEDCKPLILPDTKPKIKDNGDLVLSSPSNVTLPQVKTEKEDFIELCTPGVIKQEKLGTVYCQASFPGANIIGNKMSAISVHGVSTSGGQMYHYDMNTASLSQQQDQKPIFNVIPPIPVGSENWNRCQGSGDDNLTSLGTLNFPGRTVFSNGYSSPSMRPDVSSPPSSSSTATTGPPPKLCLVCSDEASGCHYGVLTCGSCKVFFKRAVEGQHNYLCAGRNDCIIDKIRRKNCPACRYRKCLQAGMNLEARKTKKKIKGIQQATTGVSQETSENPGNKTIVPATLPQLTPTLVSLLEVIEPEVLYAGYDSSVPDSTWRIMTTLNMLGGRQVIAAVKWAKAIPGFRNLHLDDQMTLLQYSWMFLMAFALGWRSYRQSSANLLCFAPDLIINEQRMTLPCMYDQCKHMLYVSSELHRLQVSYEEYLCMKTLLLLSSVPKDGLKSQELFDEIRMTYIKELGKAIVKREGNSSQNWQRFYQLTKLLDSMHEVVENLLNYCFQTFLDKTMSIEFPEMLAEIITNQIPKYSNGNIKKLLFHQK
Chain of Nuclear receptor subfamily 4 group A member 2 (Homo sapiens) (P43354 whole entry, looked up, the tested form may be a part): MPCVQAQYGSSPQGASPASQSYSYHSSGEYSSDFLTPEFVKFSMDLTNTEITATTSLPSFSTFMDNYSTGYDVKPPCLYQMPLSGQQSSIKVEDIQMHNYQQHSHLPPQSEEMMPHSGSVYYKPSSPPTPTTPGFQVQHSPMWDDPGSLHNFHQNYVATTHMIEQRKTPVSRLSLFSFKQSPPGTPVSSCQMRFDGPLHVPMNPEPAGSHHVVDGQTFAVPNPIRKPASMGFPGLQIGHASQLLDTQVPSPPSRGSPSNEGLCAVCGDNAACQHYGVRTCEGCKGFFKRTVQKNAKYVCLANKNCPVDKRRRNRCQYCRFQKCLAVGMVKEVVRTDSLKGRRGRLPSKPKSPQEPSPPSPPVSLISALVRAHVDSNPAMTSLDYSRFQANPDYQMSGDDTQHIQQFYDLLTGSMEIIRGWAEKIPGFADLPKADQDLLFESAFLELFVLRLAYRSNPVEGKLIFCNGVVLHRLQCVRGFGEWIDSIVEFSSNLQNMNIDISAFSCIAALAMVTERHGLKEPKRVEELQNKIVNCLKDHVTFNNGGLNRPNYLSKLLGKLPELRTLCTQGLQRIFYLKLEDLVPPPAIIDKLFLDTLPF
Chain of Oxysterols receptor LXR-beta (Homo sapiens) (P55055 whole entry, looked up, the tested form may be a part): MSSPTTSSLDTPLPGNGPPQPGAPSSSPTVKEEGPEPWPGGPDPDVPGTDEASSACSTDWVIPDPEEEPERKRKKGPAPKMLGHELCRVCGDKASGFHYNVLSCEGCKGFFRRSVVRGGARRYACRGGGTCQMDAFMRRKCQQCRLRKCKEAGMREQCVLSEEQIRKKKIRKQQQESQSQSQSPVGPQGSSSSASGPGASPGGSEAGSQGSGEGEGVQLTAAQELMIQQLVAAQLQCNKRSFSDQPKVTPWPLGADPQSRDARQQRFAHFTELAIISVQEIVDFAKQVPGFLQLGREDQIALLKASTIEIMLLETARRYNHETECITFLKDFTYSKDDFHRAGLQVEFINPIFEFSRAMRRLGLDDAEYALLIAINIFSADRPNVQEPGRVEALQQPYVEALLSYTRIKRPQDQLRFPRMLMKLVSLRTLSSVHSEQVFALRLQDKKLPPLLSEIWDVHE
Chain of Transcriptional activator Myb (Homo sapiens) (P10242 whole entry, looked up): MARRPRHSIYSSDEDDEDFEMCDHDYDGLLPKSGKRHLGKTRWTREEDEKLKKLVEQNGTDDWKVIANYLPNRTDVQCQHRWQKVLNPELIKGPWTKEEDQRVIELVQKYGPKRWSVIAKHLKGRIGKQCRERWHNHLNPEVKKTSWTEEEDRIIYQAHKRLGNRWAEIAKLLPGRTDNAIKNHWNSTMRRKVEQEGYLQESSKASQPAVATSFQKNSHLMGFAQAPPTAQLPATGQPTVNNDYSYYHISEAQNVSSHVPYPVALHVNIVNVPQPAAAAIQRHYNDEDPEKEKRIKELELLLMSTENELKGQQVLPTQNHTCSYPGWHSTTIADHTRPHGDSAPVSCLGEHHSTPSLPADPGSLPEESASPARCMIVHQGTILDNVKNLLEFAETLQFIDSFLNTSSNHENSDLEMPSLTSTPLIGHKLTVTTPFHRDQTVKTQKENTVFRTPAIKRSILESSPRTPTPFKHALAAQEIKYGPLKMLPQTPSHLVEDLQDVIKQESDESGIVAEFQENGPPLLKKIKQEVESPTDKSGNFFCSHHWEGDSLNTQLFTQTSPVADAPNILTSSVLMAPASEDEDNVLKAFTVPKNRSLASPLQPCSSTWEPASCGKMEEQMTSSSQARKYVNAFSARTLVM
Chain of Oxysterols receptor LXR-alpha (Homo sapiens) (Q13133 whole entry, looked up): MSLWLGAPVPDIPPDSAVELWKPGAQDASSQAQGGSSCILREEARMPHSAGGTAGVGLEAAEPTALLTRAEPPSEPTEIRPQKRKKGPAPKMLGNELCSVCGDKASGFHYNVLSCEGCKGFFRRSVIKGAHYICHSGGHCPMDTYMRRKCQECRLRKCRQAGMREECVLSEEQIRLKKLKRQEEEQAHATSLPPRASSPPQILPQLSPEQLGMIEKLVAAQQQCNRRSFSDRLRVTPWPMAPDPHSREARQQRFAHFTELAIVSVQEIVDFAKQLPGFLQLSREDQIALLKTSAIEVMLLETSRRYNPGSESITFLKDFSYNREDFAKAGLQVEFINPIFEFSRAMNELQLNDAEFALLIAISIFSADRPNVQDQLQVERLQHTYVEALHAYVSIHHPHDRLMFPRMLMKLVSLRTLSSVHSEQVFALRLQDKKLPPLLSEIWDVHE
Chain of Hepatocyte nuclear factor 4-alpha (Homo sapiens) (P41235 whole entry, looked up, the tested form may be a part): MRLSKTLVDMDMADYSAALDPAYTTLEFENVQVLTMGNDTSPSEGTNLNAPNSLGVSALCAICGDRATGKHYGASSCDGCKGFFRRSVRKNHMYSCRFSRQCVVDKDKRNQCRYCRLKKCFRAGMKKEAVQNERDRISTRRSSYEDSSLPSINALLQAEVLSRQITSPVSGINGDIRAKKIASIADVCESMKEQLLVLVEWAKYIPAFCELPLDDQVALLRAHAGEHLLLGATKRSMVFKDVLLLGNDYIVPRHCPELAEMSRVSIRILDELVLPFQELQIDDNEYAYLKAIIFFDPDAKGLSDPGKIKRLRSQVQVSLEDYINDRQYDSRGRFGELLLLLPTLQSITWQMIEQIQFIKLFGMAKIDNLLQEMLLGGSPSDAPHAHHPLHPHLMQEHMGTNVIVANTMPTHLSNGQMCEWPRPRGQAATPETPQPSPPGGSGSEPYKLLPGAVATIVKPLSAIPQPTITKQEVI
Chain of Cellular tumor antigen p53 (Homo sapiens) (P04637 whole entry, looked up): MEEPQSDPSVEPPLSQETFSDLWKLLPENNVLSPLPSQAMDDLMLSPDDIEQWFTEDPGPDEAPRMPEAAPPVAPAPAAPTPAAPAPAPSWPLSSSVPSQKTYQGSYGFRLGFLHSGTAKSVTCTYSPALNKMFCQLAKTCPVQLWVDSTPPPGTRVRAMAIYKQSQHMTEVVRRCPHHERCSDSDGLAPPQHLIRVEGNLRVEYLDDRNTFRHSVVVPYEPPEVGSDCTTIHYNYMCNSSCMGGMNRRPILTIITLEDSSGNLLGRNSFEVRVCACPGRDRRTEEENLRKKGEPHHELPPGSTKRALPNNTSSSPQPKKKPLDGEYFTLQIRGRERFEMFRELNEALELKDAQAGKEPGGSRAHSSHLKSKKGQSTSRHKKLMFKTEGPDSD

On to `CC1(C)[C@H](C(=O)OCc2cccc(Oc3ccccc3)c2)[C@@H]1C=C(Cl)Cl`, for which the outcome in [1], in assay [2], in [3], in assay [4], in assay [5] and in assay [6] was inactive. Moreover, the call in [7], in [8], in [9], in [10] and in [11] was inactive.

`O=Cc1ccc(F)cc1`: the molecule was called inactive in assay [1], in [12], in assay [3], in assay [4], in assay [5] and in [7]. The call in [8], in [9], in assay [10] and in assay [13] was inactive.

Consider `C=CC(C)(O)CCC=C(C)CCC=C(C)C` (configuration not stated), for which the result in assay [1], in [14] and in [3] was inactive. The AC50 was 163 µM (active) in [6]; 164 µM (active) in [7]; 143 µM (active) in assay [8]; 181 µM (active) in [9]; 180 µM (active) in assay [15]; 100 µM (active) in [10]. Moreover, in assay [11], the AC50 is 82.7 µM (active).

Consider `COc1ccnc(CS(=O)c2nc3cc(OC(F)F)ccc3[nH]2)c1OC` (configuration not stated), for which the outcome in assay [1], in assay [12], in [3], in assay [5], in [6] and in assay [7] was inactive. For the same molecule, the molecule was called inactive in [9] and in assay [11]. In [10], the half-maximal activity concentration (AC50) is 59.4 µM (active).

With `Nc1cc(N)cc(C(=O)O)c1`, the molecule was classed as inactive in assay [1], in assay [14], in [3], in assay [6], in assay [7] and in assay [8]. For the same molecule, the outcome in [9], in [15], in assay [10] and in assay [11] was inactive.

As for `CCCCOCCOCCSC#N`, the call in assay [1], in assay [12], in assay [2], in assay [3], in assay [4] and in assay [6] was inactive. Moreover, the result in [7], in assay [8], in assay [9], in assay [15] and in assay [13] was inactive. In assay [10], the AC50 was 16.7 µM (active).

The record behind these values is PubChem BioAssay (EPA / NIEHS).
